# Experimental data from publication PMC4336329 (PLoS ONE, 2015).
# Screen size: about 310,000 compounds; about 14,000 (4.5%) showed an effect of 50% or more. The effect is printed as a negative number. The sample as a whole holds a higher share of strong results than the screen did.
# Molecular target: human ether-à-go-go-related gene (hERG) potassium channel (human, UniProt Q12809)
# Test: primary screen, population patch clamp on CHO cells stably expressing hERG; higher = less effect of the substance
# 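Note: peak tail current of the secondary pulse compared with the same well before compound.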
# Sequence of human ether-à-go-go-related gene (hERG) potassium channel (Q12809 whole entry, looked up): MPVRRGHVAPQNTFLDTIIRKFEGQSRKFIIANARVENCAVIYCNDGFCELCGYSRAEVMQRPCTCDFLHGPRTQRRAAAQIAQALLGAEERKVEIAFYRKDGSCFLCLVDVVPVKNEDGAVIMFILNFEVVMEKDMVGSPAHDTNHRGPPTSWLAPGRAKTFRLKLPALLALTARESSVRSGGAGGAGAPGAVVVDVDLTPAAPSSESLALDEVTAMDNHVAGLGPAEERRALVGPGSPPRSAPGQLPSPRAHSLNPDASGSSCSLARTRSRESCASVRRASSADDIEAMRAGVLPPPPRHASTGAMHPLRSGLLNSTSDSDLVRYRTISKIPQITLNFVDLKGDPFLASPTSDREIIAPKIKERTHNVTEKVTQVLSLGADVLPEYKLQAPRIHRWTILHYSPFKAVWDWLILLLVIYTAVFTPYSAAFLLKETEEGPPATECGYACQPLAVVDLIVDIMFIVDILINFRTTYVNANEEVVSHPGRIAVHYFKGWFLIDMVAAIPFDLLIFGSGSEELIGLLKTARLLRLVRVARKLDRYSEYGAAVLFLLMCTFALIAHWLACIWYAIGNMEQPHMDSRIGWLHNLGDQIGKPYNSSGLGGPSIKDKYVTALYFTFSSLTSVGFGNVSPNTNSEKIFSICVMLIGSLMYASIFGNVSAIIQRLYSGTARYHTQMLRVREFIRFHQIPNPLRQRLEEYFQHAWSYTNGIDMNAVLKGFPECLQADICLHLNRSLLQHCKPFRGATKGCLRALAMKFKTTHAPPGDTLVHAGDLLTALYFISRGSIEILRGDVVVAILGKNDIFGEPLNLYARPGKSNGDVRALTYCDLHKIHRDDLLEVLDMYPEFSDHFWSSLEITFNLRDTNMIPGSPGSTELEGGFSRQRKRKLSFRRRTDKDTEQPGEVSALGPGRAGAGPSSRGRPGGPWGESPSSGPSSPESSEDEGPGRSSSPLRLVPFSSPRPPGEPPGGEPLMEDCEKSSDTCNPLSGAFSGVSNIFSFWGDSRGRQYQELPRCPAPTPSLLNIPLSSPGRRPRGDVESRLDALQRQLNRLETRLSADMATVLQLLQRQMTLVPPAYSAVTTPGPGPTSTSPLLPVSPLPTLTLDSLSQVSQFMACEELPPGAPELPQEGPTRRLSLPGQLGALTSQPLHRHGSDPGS
row,Compound,"hERG current change (%, negative = inhibition) at 10uM"
1,O=C1CN(C(=O)c2cccc([N+](=O)[O-])c2)CC(=O)N1,13.4%
2,O=C(O)/C=C/c1cnc2ccccc2n1,16.6%
3,O=C(NCCNC1CCC(c2ccccc2)CC1)c1cccs1 (centres unmarked),-35.2%
4,COc1ccc(CNCCC(c2ccc(F)cc2)c2ccc(OC)cc2)cc1 (centres unmarked),-82.3%
5,Cc1nc2sc3c(c2c(=O)o1)CCC3,4.18%
6,CCOC(=O)N1CCN(CC(O)COc2ccccc2C(C)C)CC1.Cl (centres unmarked),-8.87%
7,CCN(C(=O)COc1ccccc1)C1CCCCC1,7.42%
8,O=C(NCc1cccc(F)c1)C1CCC(=O)N(CC2CCCCC2)C1 (centres unmarked),-9.08%
9,Cc1ccc(C)c(N2CCN(C(=O)CCC(=O)N3CCOc4ccc(Cl)cc43)CC2)c1,-18.9%
10,COc1ccc(CN(C(=O)CNC(=O)c2ccco2)C(C(=O)NC2CCCC2)c2ccco2)cc1 (centres unmarked),-15.9%
11,CCC(C)(C)NC(=O)C(c1ccc(OC)cc1)N(C(=O)CCC(=O)Nc1cc(C)on1)c1ccc2c(c1)OCCO2 (centres unmarked),11.1%
12,Nc1c(Cl)cc(C2=NCCn3c2c2ccc([N+](=O)[O-])cc2[n+]3[O-])cc1Cl,-54.8%
13,CCc1nn(C(C)C(=O)NCCN2CCCCCC2)c(=O)c2cc3occc3n12 (centres unmarked),6.27%
14,CCCC1=C(C(=O)OCC)C(c2c(C)nn(-c3ccccc3)c2Cl)C(C#N)=C(N)O1 (centres unmarked),-16.1%
15,O=C(C1CC1)N1CCN(c2ccc([N+](=O)[O-])cc2-n2cccc2)CC1,-31%
16,O=C1CN(C(=O)CN2CCCC2)C(c2ccccc2)c2cc(Br)ccc2N1 (centres unmarked),-46.6%
17,CN1CCC(NC(=O)c2cc(-c3cccc(Br)c3)nc3ccccc23)CC1,-69.7%
18,O=C(NCCCc1ccncc1)C1CCC(=O)N(Cc2ccc(Cl)cc2)C1 (centres unmarked),-61.1%
19,OC1(c2ccc(Cl)cc2)CCN(Cc2nc(-c3cnccn3)no2)CC1,-1.35%
20,O=C(c1cccc(N2C(=O)c3ccccc3C2=O)c1)N1CCCCCC1,2.21%
21,Cc1ccc(NC(=S)N=Nc2c(O)[nH]c3ccccc23)cc1,9.41%
22,Cc1ccc2c(c1)C1CN(C)CCC1N2C(=O)Cn1nnc(-c2ccccc2F)n1 (centres unmarked),-60.1%
23,c1ccc(CN2C3=NCCN3c3ccccc32)cc1,-39.5%

row,Compound,"hERG current change (%, negative = inhibition) at 10uM"
1,CCc1nn(CCCC(=O)Nc2ccc(C)c(C)c2)c(=O)c2cc3occc3n12,4.15%
2,Cc1ccc(CNC(=O)CN2CCN(Cc3ccc(C)cc3)C2=O)cc1,-26.5%
3,O=[N+]([O-])c1ccc(NCc2ccccn2)nc1,-5.06%
4,COc1ccc(N2CC(C(=O)NCc3nnnn3-c3ccc(C)c(C)c3)CC2=O)cc1 (centres unmarked),-19.6%
5,CCN1C(=O)C(=O)N(CC(=O)N(C)CC(=O)Nc2ccccc2Cl)C1=O,4.13%
6,CCC(C)NC(=O)c1ccccc1NC(=O)/C(=C/c1ccc(OC)cc1)c1ccccc1 (centres unmarked),3.99%
7,CSc1ccc(C(=O)C2CCCN(CCCn3cccn3)C2)cc1 (centres unmarked),-76.8%
8,Cc1ccsc1C1NC(=O)c2ccccc2N1 (centres unmarked),5.58%
9,O=C(CCNC(=O)Cn1ccc2ccccc2c1=O)NCCN1CCN(c2ccccc2F)CC1,6.8%
10,Cl.Fc1ccc(CCNCc2ccccc2Cl)cc1,1.24%
11,CCOC(=O)c1cnc(SC)nc1Oc1cccc(NC(=O)c2ccc(C)cc2)c1,11.4%
12,CC(=O)N1Cc2ccccc2CC1C(=O)O (centres unmarked),-7.43%
13,COc1ccc(-c2cc(=[NH+]c3ccccc3)c3cc(C)ccc3o2)cc1.[O-][Cl+3]([O-])([O-])[O-],24.8%
14,CSc1ccc(C#N)cc1NC(=O)c1ccccc1,-36.5%
15,CCCNC(=O)c1nn2cc(Br)cnc2c1Br,-69.2%
16,Cn1c(=O)c2c(n(Cc3ccccc3)c1=O)NC(=O)C2CC(=O)O (centres unmarked),12.6%
17,COc1ccc(C(=O)CCN2CCCC(C)C2)cc1.Cl (centres unmarked),-26.2%
18,CCCCCn1cnnc1SCC(=O)c1ccc2c(c1)OCO2,-27.9%
19,COc1ccc(/C=C/C(=O)c2cccc(-n3cnnn3)c2)cc1O,13.5%
20,Cc1ccc(C(c2nnnn2CS(=O)(=O)c2ccc(C)cc2)N2CCC(C(N)=O)CC2)cc1 (centres unmarked),-55.1%
21,O=C(Cn1c(=O)cnc2ccccc21)N1CCCc2ccccc21,10.8%
22,COc1ccccc1CNC(=O)CCc1cn(C)c2ccccc12,-2.68%
23,C=C1Cn2c(nnc2-c2ccc(Cl)cc2)S1,-27.4%

row,Compound,"hERG current change (%, negative = inhibition) at 10uM"
1,C/C=C(/C)C(=O)Nc1cccc(C2=NOC3(C2)C[C@@H](C(N)=O)N(C(=O)CCCCC)C3)c1 (some centres unmarked),-40.1%
2,Cc1ccc(C)c(NC(=O)c2nnn(Cc3ccccc3)c2N)c1,-6.11%
3,O=C(CCC1CCCC1)N1CCC(N2CCCCCC2)CC1.O=C(O)C(=O)O,-29.9%
4,Cc1c(Cl)ccc2c1NC(=O)C21NC(CCC(N)=O)[C@H]2C(=O)N(c3ccc(Cl)cc3)C(=O)[C@H]21 (some centres unmarked),7.5%
5,COc1cccc(C(=O)NNS(=O)(=O)c2ccc(F)cc2)c1,9.31%
6,CCCOc1ccc(-c2c(C(=O)N/N=C(\C)c3ccco3)nnn2-c2nonc2N)cc1,22.5%
7,COC(=O)c1ccc(N=C2SCC(=O)N2C)cc1,14.3%
8,O=C(NC1CCCc2c1cnn2-c1ccc(F)cc1F)c1ccccn1 (centres unmarked),1.82%
9,Fc1ccccc1NC(=S)NNc1ncc(C(F)(F)F)cc1Cl,21.2%
10,CN(CC(O)CN)CC(O)CN1CCCCC1.Cl (centres unmarked),4.64%
11,CN1OC(Cn2cc(C#N)c(=O)n(C)c2=O)CC1c1ccccc1 (centres unmarked),12.5%
12,CC1CCN(c2ccc3nnc(CCC(=O)NCCCOC(C)C)n3n2)CC1,2.68%
13,COCCNC(=O)CN1CCC(n2c(C)nc3cc(C(F)(F)F)ccc32)CC1,-25.6%
14,Cc1ccc(Sc2nc3c(c(=O)[nH]c(=O)n3C)n2CCc2ccccc2)cc1,5.16%
15,CCOC(=O)c1c(-c2ccccc2)oc2ccc(O)c(CN(C)C)c12,-40.2%
16,CCn1c(SCC(=O)Nc2ccc(C)cc2)nc2nc3c(cc2c1=O)COC(C)(C)C3,-81.8%
17,CCOc1ccc(N2C(=O)CC(N)C2=O)cc1 (centres unmarked),1.65%
18,Cc1ccc(/C=C2\C(=O)Nc3ccccc32)o1,5.04%
19,CC(C)OCC(O)CN1CCN(C(c2ccccc2)c2ccccc2)CC1.Cl (centres unmarked),-58.1%
20,Cc1ccc2nc(-c3ccc(N4C(=O)CC(N5CCN(CCO)CC5)C4=O)cc3)sc2c1 (centres unmarked),-3.5%
21,O=C(Cn1cccc1C(=O)c1ccccc1)NCCN1CCCCCC1,-35.3%
22,COc1ccc(CCn2nnnc2C(c2ccc(Cl)cc2)N2CCN(C)CC2)cc1OC.Cl (centres unmarked),-11.6%
23,COc1cc(CNS(=O)(=O)CCl)cc(OC)c1OC,12.7%

row,Compound,"hERG current change (%, negative = inhibition) at 10uM"
1,O=c1[nH]oc2cc(Cl)ccc12,11.3%
2,CN(C)C(CNC(=O)/C=C/c1cccc(Cl)c1)c1ccccc1 (centres unmarked),-19.2%
3,CCOC(=O)c1ccc(NC(=O)C(=O)NCc2ccco2)cc1,15.7%
4,COc1ccc(C(=O)C2CCN(C(=O)Nc3ccc(C)cc3)CC2)cc1,-9.82%
5,CCN(CC(=O)NCc1cccs1)S(=O)(=O)c1ccc(F)cc1,-85%
6,O=C(COC(=O)C1CC(=O)N(Cc2ccccc2)C1)Nc1ccccc1F (centres unmarked),7.39%
7,CC(=O)N1CCN(C(=O)COc2ccccc2C(=O)Nc2ccccc2)CC1,-53.2%
8,COc1ccc(CSC2=NCCN2)cc1Br,1.43%
9,COc1ccc2nc(SC)c(C#N)cc2c1,15.1%
10,COc1ccc(-n2cnnc2SCC(=O)c2cc(C)n(Cc3cccs3)c2C)cc1,-73.5%
11,Cn1c(=O)[nH]c(=O)c2c1nc(CN1CCN(Cc3ccccc3)CC1)n2CC(N)=O,7.32%
12,Cc1cc(N2CCN(S(=O)(=O)c3ccc(Cl)cc3)CC2)c2ccccc2n1,-77.8%
13,CCOc1cccc(CN2CCC(n3nccc3NC(=O)C3CC3)CC2)c1O,-64.2%
14,COc1ccccc1NC(=O)c1ccc(N)cc1,5.63%
15,O=C(NCc1ccco1)c1ccc(CS(=O)(=O)c2cccc(C(F)(F)F)c2)o1,-60.3%
16,CCOC(=O)c1c(C)n(C)c2ccc(O)c(CN(CC)CC)c12.Cl,-20%
17,Cc1ccc2c(c1)N(C(=O)CCC(=O)NC1CCCCCC1)CC(C)O2 (centres unmarked),-18.5%
18,N#CCCN(C(=O)Nc1ccc(Cl)c(Cl)c1)c1ccccc1,-0.506%
19,CCOc1ccc2oc(=O)cc(CN3CCOCC3)c2c1,-1.8%
20,COc1ccc2[nH]cc(CCNC(=O)C3CC(=O)N(c4ccc(Cl)cc4)C3)c2c1 (centres unmarked),-10.4%
